The source of these data is PubChem BioAssay.

Assay [1] concerns PRMT1 (protein arginine N-methyltransferase 1). Briefly: small molecules binding arginine methyltransferase PRMT1 – biochemical, small-molecule microarray, 635 nm fluorescence, primary screen (AID 1088).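 Note: binding of Prmt1 protein to compounds spotted on small-molecule microarray slides.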 Conditions: higher = more signal.
Assay [2] in a line: growth effects on S. cerevisiae YJM789 – YJM789 clinical isolate, OD600, 24 h, basal, primary screen (AID 1089).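 Note: growth of clinical yeast isolate S. cerevisiae YJM 789 seeded 1000 cells per well; test concentration not given here.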 Conditions: higher = more signal, called active from +8 up or from −8 down.
Assay [3] in a line: S. pombe growth modifiers, basal conditions – strain 972, OD600, 24 h, no modulator, primary screen (AID 1090).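 Note: basal condition with compound alone and no growth modifier present; test concentration not given here.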 Conditions: S. pombe 972 growth, higher = more signal, called active from +8 up or from −8 down.
Assay [4] is described as follows: budding yeast growth modifiers under rapamycin – strain BY4716, OD600, 96 h, primary screen (AID 1091). Note: test concentration not given here. Particulars: S. cerevisiae BY4716 + rapamycin, higher = more signal, called active from +8 up or from −8 down.
Assay [5] addresses Torsin-1A-interacting protein 2 (Homo sapiens) (UniProt Q8NFQ8). Briefly: small molecules binding lysate-expressed LULL1 – cell lysate, human LULL1 lysate, 635/667 nm fluorescence, primary screen (AID 1092).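 Note: probe is lysate of COS7 cells overexpressing human LULL1; score merges per-feature 667 nm fluorescence with signal-to-noise.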 Conditions: small-molecule microarray, hLULL1 lysate binding, 635 nm fluorescence; higher = more signal.
A short description of assay [6]: optical density change of DRC41 E. coli – strain DRC41, OD650, 24 h, E. coli filamentation project, primary screen (AID 1093).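 Note: MC1000 strain lacking acrAB efflux and sulA so SOS filamentation is blocked; test concentration not given here.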 Conditions: E. coli DRC41 growth, higher = more signal, called active from +8 up or from −8 down.
Assay [7] is described as follows: probe aLefty2 binding to arrayed compounds – biochemical, biotinylated probe, 635/667 nm fluorescence, primary screen (AID 1094).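 Note: score merges spot fluorescence near 667 nm with spot signal-to-noise ratio.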 Conditions: small-molecule microarray, higher = more signal.
Assay [8] concerns Noggin (protein binding on small-molecule microarray). The assay is described as follows: small molecules binding Noggin protein – biochemical, 635/667 nm fluorescence, primary screen (AID 1095).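 Note: score merges 667 nm feature fluorescence with signal to noise over triplicate slides.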 Conditions: 635 nm fluorescence, higher = more signal.
Assay [9] has as its target Neurogenic locus notch homolog protein 3 (Homo sapiens) (UniProt Q9UM47). The assay is described as follows: small molecules binding NOTCH3 protein – biochemical, 635/667 nm fluorescence, primary screen (AID 1096). Conditions: small-molecule microarray, 635 nm fluorescence, higher = more signal.
The nature of assay [10]: probe aEGFR binding to arrayed compounds – biochemical, biotinylated probe, 635/667 nm fluorescence, primary screen (AID 1097).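 Note: probe is a biotinylated anti-EGFR antibody binding compounds printed on slides; score combines fluorescence near 667 nm and signal to noise of each spot.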 Conditions: small-molecule microarray, higher = more signal.

Calls of active or inactive are those of the source.

Chain of Neurogenic locus notch homolog protein 3 (Homo sapiens) (Q9UM47 whole entry, looked up): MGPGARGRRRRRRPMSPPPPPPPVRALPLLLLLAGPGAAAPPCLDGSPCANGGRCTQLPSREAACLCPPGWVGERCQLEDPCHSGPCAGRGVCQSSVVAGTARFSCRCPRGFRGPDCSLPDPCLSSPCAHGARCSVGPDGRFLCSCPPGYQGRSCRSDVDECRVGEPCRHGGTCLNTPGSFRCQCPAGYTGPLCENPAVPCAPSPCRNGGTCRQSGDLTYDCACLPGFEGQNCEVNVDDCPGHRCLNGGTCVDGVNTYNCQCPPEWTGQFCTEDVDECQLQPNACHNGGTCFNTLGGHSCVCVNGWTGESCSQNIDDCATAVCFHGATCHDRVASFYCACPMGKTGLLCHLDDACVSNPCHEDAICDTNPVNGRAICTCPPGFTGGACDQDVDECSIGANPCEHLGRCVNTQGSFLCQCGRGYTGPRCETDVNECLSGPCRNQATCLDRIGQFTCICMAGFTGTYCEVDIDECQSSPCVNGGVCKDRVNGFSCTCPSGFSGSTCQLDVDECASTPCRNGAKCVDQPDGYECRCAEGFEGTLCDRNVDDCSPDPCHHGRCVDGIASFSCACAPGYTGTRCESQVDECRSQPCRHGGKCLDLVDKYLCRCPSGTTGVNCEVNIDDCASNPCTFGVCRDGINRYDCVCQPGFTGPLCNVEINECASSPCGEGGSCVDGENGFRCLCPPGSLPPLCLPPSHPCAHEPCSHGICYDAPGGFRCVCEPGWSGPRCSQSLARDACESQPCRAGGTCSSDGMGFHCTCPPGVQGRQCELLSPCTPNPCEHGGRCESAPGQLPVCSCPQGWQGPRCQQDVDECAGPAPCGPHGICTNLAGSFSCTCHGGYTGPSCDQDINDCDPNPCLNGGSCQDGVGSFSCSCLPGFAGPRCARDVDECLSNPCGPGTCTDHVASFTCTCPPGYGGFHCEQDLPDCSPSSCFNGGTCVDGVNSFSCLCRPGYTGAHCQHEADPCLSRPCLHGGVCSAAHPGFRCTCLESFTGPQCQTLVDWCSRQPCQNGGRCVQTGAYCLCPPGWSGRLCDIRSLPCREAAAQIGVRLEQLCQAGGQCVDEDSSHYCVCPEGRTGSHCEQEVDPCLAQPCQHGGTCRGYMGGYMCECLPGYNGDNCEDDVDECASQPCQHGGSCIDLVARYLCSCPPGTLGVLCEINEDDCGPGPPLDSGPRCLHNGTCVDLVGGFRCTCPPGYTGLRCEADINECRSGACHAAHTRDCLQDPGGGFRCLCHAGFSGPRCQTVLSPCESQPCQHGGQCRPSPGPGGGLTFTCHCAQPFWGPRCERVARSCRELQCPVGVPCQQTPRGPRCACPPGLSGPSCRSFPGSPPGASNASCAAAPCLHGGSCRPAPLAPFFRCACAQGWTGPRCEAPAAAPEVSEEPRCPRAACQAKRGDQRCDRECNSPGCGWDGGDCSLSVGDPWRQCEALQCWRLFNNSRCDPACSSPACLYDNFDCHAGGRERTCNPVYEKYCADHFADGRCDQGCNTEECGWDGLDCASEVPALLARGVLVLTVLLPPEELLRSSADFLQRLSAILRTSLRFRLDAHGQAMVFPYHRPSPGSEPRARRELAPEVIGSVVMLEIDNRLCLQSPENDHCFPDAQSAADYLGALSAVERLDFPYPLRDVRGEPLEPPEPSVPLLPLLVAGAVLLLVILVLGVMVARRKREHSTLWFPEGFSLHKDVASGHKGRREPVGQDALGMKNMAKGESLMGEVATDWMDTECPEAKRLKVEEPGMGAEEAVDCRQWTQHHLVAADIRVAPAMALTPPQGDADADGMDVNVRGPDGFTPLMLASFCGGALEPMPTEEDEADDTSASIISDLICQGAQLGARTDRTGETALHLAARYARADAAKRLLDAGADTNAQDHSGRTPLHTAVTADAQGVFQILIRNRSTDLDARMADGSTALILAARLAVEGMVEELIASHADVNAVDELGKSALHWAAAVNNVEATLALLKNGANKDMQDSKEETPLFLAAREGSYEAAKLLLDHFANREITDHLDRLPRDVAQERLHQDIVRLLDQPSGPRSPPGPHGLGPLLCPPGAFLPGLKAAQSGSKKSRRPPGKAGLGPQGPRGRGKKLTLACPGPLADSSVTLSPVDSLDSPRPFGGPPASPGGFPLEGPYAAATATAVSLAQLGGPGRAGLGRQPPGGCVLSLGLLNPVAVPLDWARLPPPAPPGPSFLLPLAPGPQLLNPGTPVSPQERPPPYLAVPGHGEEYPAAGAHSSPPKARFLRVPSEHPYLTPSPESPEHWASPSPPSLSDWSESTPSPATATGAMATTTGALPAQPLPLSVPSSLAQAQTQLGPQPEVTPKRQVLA
Chain of Torsin-1A-interacting protein 2 (Homo sapiens) (Q8NFQ8 whole entry, looked up): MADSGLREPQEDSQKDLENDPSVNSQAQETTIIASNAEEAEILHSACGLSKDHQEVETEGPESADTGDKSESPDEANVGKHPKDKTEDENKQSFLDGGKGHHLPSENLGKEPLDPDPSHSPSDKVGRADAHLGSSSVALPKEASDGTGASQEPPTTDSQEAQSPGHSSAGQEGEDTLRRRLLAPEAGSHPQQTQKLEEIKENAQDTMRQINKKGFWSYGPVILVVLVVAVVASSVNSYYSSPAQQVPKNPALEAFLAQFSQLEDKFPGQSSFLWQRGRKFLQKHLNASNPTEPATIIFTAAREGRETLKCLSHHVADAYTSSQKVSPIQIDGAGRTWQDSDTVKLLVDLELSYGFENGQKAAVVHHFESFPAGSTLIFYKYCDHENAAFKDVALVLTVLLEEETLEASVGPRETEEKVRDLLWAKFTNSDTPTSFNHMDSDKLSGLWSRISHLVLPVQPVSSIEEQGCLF

With `C=CCN1C(=O)[C@@]2(O[C@@H](CCO)[C@H]([Si](C)(C)c3ccc(OC)cc3)[C@H]2C)c2cc(N3CCCCC3=O)ccc21`, the composite z-score in assay [1] is 1.55; in [5], 2.24; in [7] it was -0.157; in assay [8] it was 1.19; in [9] it was 0.868; in assay [10] it was -0.0662. The z-score in assay [2] was 0.451 (inactive); in assay [3], 0.215 (inactive); in assay [4], 1.81 (inactive); in assay [6], 0.649 (inactive).
Take `C=CCNC(=O)[C@H]1[C@@H]2C(=O)O[C@@H](c3ccccc3)[C@@H](c3ccccc3)N2[C@@H](c2ccc(O)cc2)[C@]12C(=O)N(C(=O)OCCOC)c1ccc(C#Cc3ccc(OC)cc3)cc12`: the composite z-score in assay [1] was 1.42; in assay [5], 2.23; in [7] it was -0.0302; in assay [8] it was 0.44; in assay [9], 0.892; in [10], 0.0219. In addition, the z-score was 0.622 (inactive) in assay [2], 0.074 (inactive) in assay [3], 1.66 (inactive) in [4] and -0.866 (inactive) in assay [6].
On to `COC(=O)[C@@]1(Cc2ccccc2)[C@H]2c3cc(C(=O)N(C)C)n(CCF)c3C[C@H]2CN1C(=O)c1ccccc1`, for which the composite z-score in assay [1] is 0.479; in assay [5] it was 2.21; in assay [7] it was 0.534; in assay [8] it was -0.669; in assay [9], 0.782; in assay [10], 0.21. In addition, the z-score in assay [2] is 0.176 (inactive); in [3] it was 1.18 (inactive); in assay [4], 0.678 (inactive); in assay [6], -0.0418 (inactive).
`C[C@]12C(=O)N(CCO)[C@@H]3C(=O)N(c4ccc(Cl)cc4)CC=CC31O[C@@H]1/C=C\CCCOC(=O)C12` (stereo not given in full): the composite z-score in assay [1] was -0.0919; in assay [5], -0.236; in assay [7], 0.034; in assay [8], -0.464; in assay [9] it was 0.0111; in assay [10], -0.216. Besides, the z-score in assay [2] was -0.174 (inactive); in [3] it was -0.13 (inactive); in assay [4], 0.169 (inactive); in assay [6], 0.125 (inactive).
Regarding `C=CCC(OC(C)=O)[C@@H]1[C@@H](N(Cc2ccc(-c3ccccc3)cc2)C(=O)Cc2ccc(OC)cc2)c2cc(OCCCO)ccc2N1C(=O)Cc1ccc(OC)cc1` (stereo not given in full), the composite z-score in assay [1] is 0.622; in assay [5], 0.436; in assay [7] it was 0.0717; in assay [8], -0.19; in assay [9] it was -0.209; in assay [10] it was 0.0101. The z-score in [2] was -0.0563 (inactive); in [3] it was 0.68 (inactive); in [4], -0.753 (inactive); in [6], -0.553 (inactive).
Turning to `[N-]=[N+]=Nc1ccccc1C[C@]1(C(=O)N2CCCCC2)N=C(c2ccc(OCCCO)cc2)O[C@H]1c1ccccc1`, the composite z-score in assay [1] came to 1.33; in assay [5], 2.74; in assay [7], 0.131; in assay [8], 0.595; in assay [9], 1.1; in assay [10], 0.279. Also, the z-score in assay [2] was -0.44 (inactive); in [3], -9.22 (active); in assay [4], 0.926 (inactive); in [6], 1 (inactive).
Regarding `CC(C)(C)OC(=O)CC[C@@]1(C(N)=O)N=C(c2ccc(OCCCO)cc2)O[C@@H]1c1ccccc1CN=[N+]=[N-]`, the composite z-score is -0.319 in assay [1]; 2.86 in assay [5]; 0.669 in [7]; 0.324 in assay [8]; 0.851 in assay [9]; 0.756 in assay [10]. Also, the z-score was 0.689 (inactive) in assay [2], -0.477 (inactive) in assay [3], -0.132 (inactive) in assay [4] and 0.035 (inactive) in assay [6].
Take `COC(=O)[C@@]1(Cc2ccc(F)cc2)[C@H]2c3cc(C(=O)N(C)C)n(CCF)c3C[C@H]2CN1C(=O)c1ccccc1`: the composite z-score in assay [1] is -0.0162; in assay [5], 2.35; in assay [7], 0.265; in [8] it was 0.104; in [9] it was -0.0282; in [10], -0.0896. Further, the z-score in [2] was -2.02 (inactive); in [3] it was 0.287 (inactive); in [4] it was -0.318 (inactive); in assay [6], 1.25 (inactive).
As for `COC(=O)C(CC#Cc1ccc2c(c1)[C@]1(C(=O)N2)[C@H](C(N)=O)[C@H]2C(=O)O[C@H](c3ccccc3)[C@H](c3ccccc3)N2[C@@H]1c1ccccc1OCCO)C(=O)OC`, the composite z-score in assay [1] was 1.56; in assay [5], 3.13; in assay [7] it was -0.075; in [8], 0.877; in assay [9] it was 0.576; in [10] it was 0.0167. The z-score in [2] is 2.79 (inactive); in assay [3], 0.943 (inactive); in assay [4] it was 5.37 (inactive); in assay [6], 1.12 (inactive).
`COCCOC(=O)N1C(=O)[C@@]2(c3cc(C#CC4=CCCCC4)ccc31)[C@H](c1ccc(O)cc1)N1[C@H](c3ccccc3)[C@H](c3ccccc3)OC(=O)[C@H]1[C@@H]2C(=O)N1CCc2cc(OC)c(OC)cc2C1`: the composite z-score in [1] was 1.15; in [5], 2.56; in [7], 0.0113; in assay [8] it was 0.286; in assay [9], 0.399; in [10], -0.0065. In addition, the z-score in [2] is 0.793 (inactive); in assay [3], 0.244 (inactive); in assay [4] it was 0.543 (inactive); in assay [6], 0.0512 (inactive).
With `COC(=O)[C@@]1(Cc2ccc(F)cc2)[C@H]2c3cc(C(=O)N4CCCC4)n(CCc4c[nH]c5cc(F)ccc45)c3C[C@H]2CN1C(=O)c1ccccc1`, the composite z-score in assay [1] was 0.765; in assay [5], 3.39; in [7], 0.605; in [8], 0.344; in assay [9], 1.02; in assay [10], 0.756. For the same compound, the z-score in assay [2] is 0.0277 (inactive); in assay [3] it was 1.24 (inactive); in [4], 1.94 (inactive); in assay [6], -0.167 (inactive).
Consider `CC1C2C(CCCO)=CC(C3C(=O)N(C)C(=O)C23)N1Cc1cccc(OC(F)(F)F)c1` (stereo not given), for which the composite z-score was 1.53 in assay [1]; 3.13 in assay [5]; 0.156 in assay [7]; 0.148 in [8]; 0.769 in assay [9]; 0.1 in assay [10]. The z-score in assay [2] was 0.573 (inactive); in [3], -0.951 (inactive); in [4], 1.61 (inactive); in [6], 0.964 (inactive).
Turning to `COC(=O)C(CC#Cc1ccc2c(c1)[C@]1(C(=O)N2)[C@H](C(=O)N2CCCCCCC2)[C@H]2C(=O)O[C@H](c3ccccc3)[C@H](c3ccccc3)N2[C@@H]1c1ccc(OCCO)cc1)C(=O)OC`, the composite z-score in [1] came out at 1.52; in [5], 5.35; in assay [7] it was 1.79; in assay [8], 2.35; in assay [9], 1.01; in assay [10], 1.38. Moreover, the z-score in assay [2] was -0.0902 (inactive); in assay [3], 0.563 (inactive); in [4], 1.28 (inactive); in assay [6], 0.149 (inactive).
`C=CC[C@]1(C(N)=O)N=C(c2ccc(OCCCO)cc2)O[C@H]1c1ccccc1N=[N+]=[N-]`: the composite z-score amounted to 1.37 in [1]; 3.33 in assay [5]; 0.239 in [7]; 0.301 in assay [8]; 0.923 in assay [9]; 0.0049 in [10]. In addition, the z-score in assay [2] is 0.344 (inactive); in assay [3] it was -1.3 (inactive); in [4], 0.673 (inactive); in assay [6], 1.94 (inactive).
